Only some compounds are listed: those with a hit (about 6% of all), similar ones and a draw of the others.
D1 potentiator – potentiators of human D1 dopamine receptor. 0.036% of 360,000 active. AID 504651. potentiation, % at 10 µM. HEK293 TREx D1 cells, calcium flux, dopamine EC20 potentiation; in the data active = potentiation above about 30%
DRD3 agonist – agonists of human D3 dopamine receptor; max activation, %; D3R DiscoveRx beta-arrestin cells, luminescence, 90 min; P35462; 0.58% of 410,000 active; in the data active = max activation above about 30%
Target sequence (P35462 whole entry, looked up): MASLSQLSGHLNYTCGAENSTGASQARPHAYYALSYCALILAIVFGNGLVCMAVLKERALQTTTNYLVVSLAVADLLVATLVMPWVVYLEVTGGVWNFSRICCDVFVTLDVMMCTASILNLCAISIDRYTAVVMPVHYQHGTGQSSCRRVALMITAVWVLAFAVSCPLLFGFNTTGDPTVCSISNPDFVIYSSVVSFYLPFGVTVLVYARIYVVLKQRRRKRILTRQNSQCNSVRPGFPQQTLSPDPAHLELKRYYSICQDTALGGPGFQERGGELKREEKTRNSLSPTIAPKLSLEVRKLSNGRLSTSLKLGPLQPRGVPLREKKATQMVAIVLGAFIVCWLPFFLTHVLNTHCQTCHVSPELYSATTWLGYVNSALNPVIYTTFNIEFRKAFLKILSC
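Agonist mode: compounds and dopamine controls were applied to plated cells for 90 min at 37 degrees C after an overnight attachment at 1500 cells/well. Luminescent read-out followed 30 - 60 minutes at room temperature with DiscoveRx detection reagent.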
D3 antag – blocks the human D3 dopamine receptor. 2.5% of 360,000 active. AID 652054. D3R cells, DiscoveRx beta-arrestin luminescence, antagonist mode; stronger effect = lower value. max response, negative = inhibition, %; in the data active = max response below about -50%; inconclusive = no clear call, values can overlap the other calls
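Cells plated overnight at 1500 cells/well, then exposed to library compounds with dopamine controls for 90 minutes at 37 degrees C. DiscoveRx reagent added for 30–60 minutes at room temperature; luminescence read, quantitative HTS format.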
D1 antagonist – blocks dopamine activation of the human D1 receptor; P21728; HEK293 TREx D1 cells, calcium flux, dopamine EC80; stronger effect = lower value; activity change, negative = inhibition, % at 10 µM; 3.2% of 360,000 active; in the data active = activity change below about -30%
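Tetracycline-induced HEK293 Trex D1 cells, force-coupled to calcium, dye-loaded; compounds added and read 180 s, then EC80 dopamine added and calcium flux tracked kinetically another 180 s.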
D1 agonist – agonists of human D1 dopamine receptor. 1% of 360,000 active. P21728. activation, % at 2 µM. HEK293 T-REx D1 cells, calcium flux, agonist mode; in the data active = activation above about 30%
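Tetracycline-induced HEK293 TREx D1 cells, force-coupled to calcium signalling, were dye-loaded with a no-wash calcium kit. Compound was pin-added after a 10 s baseline. Fluorescence was read kinetically at 1 cycle/s for 180 s, with calcium rises flagged as agonism.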
Chronic BCR inh – chronic active BCR signaling inhibition; 0.05% of 340,000 active; ABC-DLBCL IkBa-CBG/CBR reporter, luminescence ratio, 4 h; Potency, µM (highest dose often 46.1 µM), actives largely listed as inhibitors; AID 493014; active = well fitted inhibition curve with a large enough effect in the signal ratio, with a control signal flat, not every such curve was filed as active; inconclusive = small, poorly fitted or top-dose-only effect, or effect the other way, or a change in a side signal; the % refers to the signal ratio
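Compounds up to 46 uM were incubated four hours with TMD8 cells whose green CBG68 luciferase is fused to IkappaBalpha; red CBR luminescence normalised the signal, and concentration-effect curves were fitted to fusion, red and ratio data.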
Each line names hits and unclear results; the compound was inactive in the other large screens.

CCc1nc(N)c(C#N)c(-c2ccc(F)cc2)c1C	Chronic BCR inh inconclusive
Cc1ccc(-n2cc(CN3CCC(CO)(Cc4cccc(C(F)(F)F)c4)CC3)cn2)cc1	D3 antag -61
Cn1cnnc1SCc1ccc(C(=O)N/N=C(\CCC(=O)O)c2ccc(C(C)(C)C)cc2)cc1	D3 antag -54
C/C(=N\NC(=O)c1ccc(F)cc1)c1ccccn1	D3 antag -113, Chronic BCR inh inconclusive
COc1ccccc1C(NC(=O)C1CCN(CCOc2ccccc2)CC1)c1ccccn1 (stereo unspecified)	D3 antag -55 (no result: D1 potentiator, D1 antagonist, D1 agonist, Chronic BCR inh)
CCOC(=O)c1ccc(NC(=O)Cc2coc3cc(C)cc(C)c23)cc1	none (no result: D3 antag, Chronic BCR inh)
O=C(CSc1nnc(-c2ccccc2)c(-c2ccccc2)n1)NC1CCCCC1	none (no result: D3 antag, Chronic BCR inh)
CC(C)OC(=O)NC(c1ccccc1)C(Cl)(Cl)Cl (stereo unspecified)	D3 antag -50
COc1ccccc1-n1ncc2c(=O)[nH]c(SCC(=O)Nc3ccc(Cl)cc3)nc21	none (no result: D3 antag)
COc1cccc(N2CCN(C(=S)Nc3ccccc3)CC2)c1	none
CCn1cc(/C=C(\NC(=O)c2ccccc2F)C(=O)N2CCOCC2)c2ccccc21	D1 antagonist -34.2
CN(C(=O)CSc1nnc(-c2ccco2)n1Cc1ccccc1)C1CCS(=O)(=O)C1 (stereo unspecified)	D1 antagonist -37
Cc1cccc(CCN2C(Nc3ccccc3)=NC[C@@H]2CC(C)C)c1	D1 agonist 215, Chronic BCR inh inconclusive
COC(=O)c1ccc(Cn2nnc3ccccc32)cc1	none
O=[N+]([O-])c1ccc(N/N=C/c2ccc[nH]2)cc1	D3 antag inconclusive, D1 antagonist -43.6, D1 agonist 78.6, Chronic BCR inh inconclusive
C=CCn1c(O)c(C2=c3ccccc3=NC2=O)c2ccccc21	D3 antag -65.2, Chronic BCR inh inconclusive
CCOc1ccccc1CNC(=O)CCC(=O)N1CCSc2ccccc21	none (no result: D3 antag, Chronic BCR inh)
CCc1cc2ccc(C)cc2nc1SCC(=O)c1ccc(NC(C)=O)cc1	Chronic BCR inh inconclusive
CC(C)C(=O)Nc1c(C(=O)N2CCN(c3ncccn3)CC2)oc2ccccc12	D1 antagonist -34
COc1ccc(C2CC(=O)c3cnc(Nc4cc(C)cc(C)c4)nc3C2)cc1 (stereo unspecified)	DRD3 agonist 48.9
COc1cc(Cl)c(C)cc1NC(=O)CN1CCN(C(=O)c2cccs2)CC1	D3 antag inconclusive (no result: D1 potentiator, D1 antagonist, D1 agonist, Chronic BCR inh)
CCCOc1ccc(-c2nonc2NC(=O)c2cc(OC)c(OC)c(OC)c2)cc1OCCC	D1 agonist 38 (no result: D3 antag, Chronic BCR inh)
COc1ccc(CNC(=O)CN(c2ccc(OC)cc2)S(=O)(=O)c2c(C)[nH]c(=O)[nH]c2=O)cc1	none
Cc1cccc(-c2noc(CN(C)C(=O)c3ccc4c(c3)OCO4)n2)c1	none
COc1cc(NC(=O)Nc2nnc(N3CCCCCC3)s2)cc(OC)c1	none (no result: D3 antag, Chronic BCR inh)
O=[N+]([O-])c1ccc(N2CCN(C(=S)NCc3ccc(Cl)cc3)CC2)cc1	D3 antag -53
CCOc1ccc(CNC(=O)c2ccc(Sc3ccc(Cl)cc3)c(NC(C)=O)c2)cc1	none
CN(C)c1ccc(NC(=O)C2(c3cccs3)CCOCC2)cc1	Chronic BCR inh inconclusive (no result: D3 antag, D1 antagonist)
CCOC(=O)c1c(CSc2ccccc2)n(C)c2cc(Br)c(OCC(O)CNC(CO)(CO)CO)cc12 (stereo unspecified)	D1 antagonist -47, Chronic BCR inh inconclusive
O=c1c2cc(C(F)(F)F)ccc2sn1-c1ccccc1	none (no result: D1 potentiator, D1 antagonist, D1 agonist, Chronic BCR inh)
COc1cc2c(cc1OC)CN(C(C)C(=O)N1CCc3ccccc31)CC2 (stereo unspecified)	D3 antag inconclusive
CC(CN1CCOCC1)OC(=O)C(C)(c1ccccc1)c1ccccc1 (stereo unspecified)	D3 antag inconclusive, Chronic BCR inh inconclusive
O=C(CCS(=O)(=O)Cc1ccc(Cl)cc1)NCCCN1CCN(c2ccccc2F)CC1	D3 antag -70, D1 antagonist -59, D1 agonist 51, Chronic BCR inh inconclusive
O=C(NCCN1CCN(c2cccc(Cl)c2)CC1)c1ccc(CSc2nc3ccncc3[nH]2)cc1	DRD3 agonist 49, D1 antagonist -48, Chronic BCR inh inconclusive
COc1cc2c(cc1OC)C1C/C(=N\O)C(CC(C)C)CN1CC2 (stereo unspecified)	D3 antag -58, D1 antagonist -67
O=C1C(=O)N(c2cccc(Cl)c2)C(c2ccccc2[N+](=O)[O-])/C1=C(\O)c1ccccc1 (stereo unspecified)	D1 antagonist -51, Chronic BCR inh inconclusive
O=C1NC(=Nc2ccccc2)S/C1=C\c1cccn1-c1ccccc1	D3 antag -70.2, Chronic BCR inh inconclusive
C[C@H](O)[C@@H]1C(=O)N2CCc3c([nH]c4ccccc34)[C@@H]2C[C@@H]1N(C)C(=O)c1ccco1	none (no result: D1 potentiator, D1 antagonist, D1 agonist, Chronic BCR inh)
COc1cc(CNCCc2c[nH]c3ccccc23)ccc1OCc1ccccc1F	D3 antag -56, Chronic BCR inh inconclusive
CCOC(=O)c1ccc(Nc2ccc(C(C)=O)cc2)cc1	none (no result: D1 potentiator, D1 antagonist, D1 agonist, Chronic BCR inh)
CCN(CC)c1ccc(NC(=O)C2CCN(S(=O)(=O)c3ccc4c(c3)oc(=O)n4C)CC2)c(C)c1	none (no result: D3 antag, Chronic BCR inh)
CCOc1ccc(NC(=S)Nc2cc(-c3ccccc3)[nH]n2)cc1	D3 antag inconclusive, Chronic BCR inh inconclusive
CCCn1c(SCC(=O)O)nc2ccccc21	D1 antagonist -88, Chronic BCR inh inconclusive
Cc1cc(NC(=O)c2ccc(NC(=O)CCS(=O)(=O)c3cccs3)cc2)ccc1Br	D1 antagonist -38 (no result: D3 antag, Chronic BCR inh)
CCCOc1ccc(C(=O)NCC2OCCc3ccccc32)cc1 (stereo unspecified)	none (no result: D3 antag, Chronic BCR inh)
CCOc1ccc2oc(C(=O)OCC(=O)NC3CCCCC3)c(C)c2c1	none
Cc1csc(Sc2ccc([N+](=O)[O-])cc2C(=O)OCC(=O)NC2CCCC(C)C2C)n1 (stereo unspecified)	D1 antagonist -31.9
CCCCCCCCN1C(=O)[C@H](CC(=O)NCCc2ccccc2OC)C[C@@]2(C(=O)OCC)CCC=C12	none (no result: D1 potentiator, D1 antagonist, D1 agonist, Chronic BCR inh)
CCOC(=O)Cc1csc(NC(=O)Cc2ccc(Br)cc2)n1	D1 antagonist -36.8
CCN(N=O)[C@@H](Cc1ccccc1)CN(N=O)[C@@H](Cc1ccccc1)CN(C)N=O	DRD3 agonist 32.1
O=S(=O)(NCCNS(=O)(=O)c1c(F)cccc1F)c1ccc2c(c1)OCCO2	Chronic BCR inh inconclusive (no result: DRD3 agonist, D3 antag)
CCCCn1nnnc1C(c1ccccc1)N1CCN(CCN2CCOCC2)CC1 (stereo unspecified)	none (no result: D1 potentiator, D1 antagonist, D1 agonist, Chronic BCR inh)
O=S(=O)(c1ccc2c(c1)OCCO2)N1CCN(c2ncnc3sccc23)CC1	D1 antagonist -32
O=C(O)CSc1nnc(-c2ccc(O)cc2)o1	none (no result: D3 antag, Chronic BCR inh)
